Assay [1] in a line: BSK_hDFCGF_SRB: Viability Assessment in the BioMAP Diversity Plus: hDFCGF Assay (AID 2283061).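 Further: cells exposed to compound for 24 h before the read.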 To be noted: primary human foreskin fibroblasts. The method, boiled down:
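Cells were dosed with test chemical, cultured 24 h, fixed with 10% TCA, then stained with 0.1% SRB and read at 560 nm. The fibroblasts were human foreskin primary cells, and DMSO served as baseline.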

Read-out in assay [2]: TIMP metallopeptidase inhibitor 1 (TIMP1), TIMP1 (gene 7076)
Nature of the assay: BSK_hDFCGF_TIMP1: BioMAP Diversity Plus: hDFCGF Assay for TIMP metallopeptidase inhibitor 1 (TIMP1) Biomarker Activity (AID 2283062). The settings on record: primary human foreskin fibroblasts; actives raise or lower the signal. In a few lines:
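Fibroblasts from human foreskin are treated with test chemical and harvested at 24 h. TIMP-1 is quantified by ELISA, and gain or loss of signal is scored against DMSO.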

Read-out in assay [3]: Monokine induced gamma interferon (MIG), CXCL9 (gene 4283)
Put plainly: BSK_hDFCGF_MIG: BioMAP Diversity Plus: hDFCGF Assay for Monokine induced gamma interferon (MIG) Biomarker Activity (AID 2283063). The settings on record: primary human foreskin fibroblasts; actives raise or lower the signal. In a few lines:
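MIG signal, determined by ELISA, reflects 24 h chemical exposure of human skin primary fibroblasts. DMSO serves as negative control and baseline.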

Read-out in assay [4]: Matrix Metallopeptidase 1 (MMP1), MMP1 (gene 4312)
Put plainly: BSK_hDFCGF_MMP1: BioMAP Diversity Plus: hDFCGF Assay for Matrix Metallopeptidase 1 (MMP1) Biomarker Activity (AID 2283064). The settings on record: primary human foreskin fibroblasts; actives raise or lower the signal. The method, boiled down: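 Primary human foreskin fibroblasts exposed to chemicals for 24 h; MMP1 measured by ELISA. Cytotoxicity tracked by SRB staining in parallel cultures; bidirectional fit relative to DMSO.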

Read-out in assay [5]: Vascular cell adhesion molecule 1 (VCAM1), VCAM1 (gene 7412)
Nature of the assay: BSK_hDFCGF_VCAM1: BioMAP Diversity Plus: hDFCGF Assay for Vascular cell adhesion molecule 1 (VCAM1) Biomarker Activity (AID 2283065).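 On AC50: VCAM-1 protein level quantified by ELISA after 24 h chemical exposure.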 To be noted: primary human foreskin fibroblasts; actives raise or lower the signal. In a few lines: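 Cells are dosed, cultured for 24 h, then VCAM-1 is quantified by ELISA; signal increases and decreases are both fitted relative to DMSO.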

Read-out in assay [6]: Plasminogen activator inhibitor-1 (PAI1), SERPINE1 (gene 5054)
Put plainly: BSK_hDFCGF_PAI1: BioMAP Diversity Plus: hDFCGF Assay for Plasminogen activator inhibitor-1 (PAI1) Biomarker Activity (AID 2283066). The settings on record: primary human foreskin fibroblasts; actives raise or lower the signal. The method, boiled down:
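Human foreskin fibroblast primary cells, 24 h chemical exposure; PAI-1 measured by ELISA. Bidirectional fitting relative to DMSO; parallel cultures stained with SRB for total protein to flag overt cytotoxicity.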

Read-out in assay [7]: Intercellular Adhesion Molecule 1 (ICAM1), ICAM1 (gene 3383)
Put plainly: BSK_KF3CT_ICAM1: BioMAP Diversity Plus: KF3CT Assay for Intercellular Adhesion Molecule 1 (ICAM1) Biomarker Activity (AID 2283067). To be noted: primary human keratinocytes with fibroblasts; actives raise or lower the signal. In a few lines: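 Dose the keratinocyte/fibroblast co-culture, wait 24 h, measure ICAM-1 by ELISA, then fit increases or decreases against DMSO. Cytotoxicity is checked in parallel cultures by SRB total-protein staining.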

Read-out in assay [8]: Interferon-gamma inducible Protein 10 (IP10), CXCL10 (gene 3627)
Nature of the assay: BSK_KF3CT_IP10: BioMAP Diversity Plus: KF3CT Assay for Interferon-gamma inducible Protein 10 (IP10) Biomarker Activity (AID 2283068). To be noted: primary human keratinocytes with fibroblasts; actives raise or lower the signal. The method, boiled down: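 KF3CT co-culture (keratinocytes + foreskin fibroblasts), 24 h compound, IP-10 by ELISA; bidirectional fit vs DMSO baseline.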

Assay [9] in a line: BSK_KF3CT_SRB: Viability Assessment in the BioMAP Diversity Plus: KF3CT Assay (AID 2283069).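 Further: fitted for both signal gain and loss against DMSO baseline.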 To be noted: primary human keratinocytes with fibroblasts. In a few lines: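 Human keratinocyte and foreskin fibroblast co-culture exposed to chemical for 24 h. Total protein measured in parallel cultures by 0.1% sulforhodamine B staining after 10% TCA fixation, read at 560 nm; bidirectional fit relative to DMSO.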

Read-out in assay [10]: Interleukin-1 alpha (IL1a), IL1A (gene 3552)
Put plainly: BSK_KF3CT_IL1a: BioMAP Diversity Plus: KF3CT Assay for Interleukin-1 alpha (IL1a) Biomarker Activity (AID 2283070). To be noted: primary human keratinocytes with fibroblasts; actives raise or lower the signal. In a few lines:
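Primary human keratinocyte plus foreskin fibroblast co-culture, dosed and measured at 24 h in 96-well plates. IL-1a level quantified by ELISA; bidirectional fit relative to DMSO.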

Read-out in assay [11]: TIMP metallopeptidase inhibitor 2 (TIMP2), TIMP2 (gene 7077)
Put plainly: BSK_KF3CT_TIMP2: BioMAP Diversity Plus: KF3CT Assay for TIMP metallopeptidase inhibitor 2 (TIMP2) Biomarker Activity (AID 2283071). The settings on record: primary human keratinocytes with fibroblasts; actives raise or lower the signal. In a few lines: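 Co-culture of human primary keratinocytes and foreskin fibroblasts, measured 24 h after chemical dosing. TIMP-2 quantified by ELISA and fitted in both directions relative to DMSO. Cytotoxicity checked in parallel cultures by SRB total-protein staining.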

Read-out in assay [12]: C-C motif chemokine 2 (Homo sapiens) (UniProt P13500)
Nature of the assay: BSK_KF3CT_MCP1: BioMAP Diversity Plus: KF3CT Assay for Monocyte Chemoattractant Protein 1 (MCP1/CCL2) Biomarker Activity (AID 2283073). The settings on record: primary human keratinocytes with fibroblasts; actives raise or lower the signal. In a few lines: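 Keratinocytes and foreskin fibroblasts were co-cultured, dosed with chemical, and sampled 24 h later. MCP-1 was quantified by ELISA, and the endpoint was analyzed with bidirectional fitting using DMSO as negative control.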

Read-out in assay [13]: Matrix Metallopeptidase 9 (MMP9), MMP9 (gene 4318)
Nature of the assay: BSK_KF3CT_MMP9: BioMAP Diversity Plus: KF3CT Assay for Matrix Metallopeptidase 9 (MMP9) Biomarker Activity (AID 2283074).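 On AC50: MMP9 protein level quantified by ELISA in the co-culture.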 To be noted: primary human keratinocytes with fibroblasts; actives raise or lower the signal. The method, boiled down: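 Human keratinocyte and foreskin fibroblast co-culture exposed to chemicals for 24 h; MMP9 biomarker measured by ELISA, bidirectional fitting relative to DMSO; cytotoxicity tracked by SRB total protein staining in parallel cultures.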

Read-out in assay [14]: urokinase plasminogen activator (uPA), PLAU (gene 5328)
Nature of the assay: BSK_KF3CT_uPA: BioMAP Diversity Plus: KF3CT Assay for urokinase plasminogen activator (uPA) Biomarker Activity (AID 2283075). The settings on record: primary human keratinocytes with fibroblasts; actives raise or lower the signal. In a few lines: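 Primary human keratinocyte/foreskin fibroblast co-culture exposed to chemical; uPA measured by ELISA at 24 h. Bidirectional fit versus DMSO, with parallel SRB total-protein staining for cytotoxicity.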

Read-out in another assay: CD40, CD40 (gene 958)
Nature of the assay: BSK_LPS_CD40: BioMAP Diversity Plus: LPS Assay for CD40 Biomarker Activity (AID 2283076). To be noted: primary human HUVEC with PBMC; actives raise or lower the signal. The method, boiled down: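 CD40 signal, measured by ELISA, is fitted in both directions relative to DMSO vehicle. The system is an LPS-driven human vascular primary co-culture of endothelial cells and PBMC, sampled 24 h after compound addition.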

Read-out in assay [15]: E-selectin (Homo sapiens) (UniProt P16581)
Put plainly: BSK_LPS_Eselectin: BioMAP Diversity Plus: LPS Assay for Eselectin Biomarker Activity (AID 2283077). The settings on record: primary human HUVEC with PBMC; actives raise or lower the signal. The method, boiled down:
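Signal of E-selectin, detected by ELISA, served as the endpoint; cells were umbilical vein endothelium with PBMC, read 24 h after treatment. DMSO defined baseline, and both increases and decreases were fitted.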

Assay [16] can be described thus: BSK_LPS_SRB: Viability Assessment in the BioMAP Diversity Plus: LPS Assay (AID 2283079).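 Further: total protein by sulforhodamine B absorbance as a cytotoxicity measure; measured one day after compound addition; fitted in both directions against DMSO so loss or gain of signal counts.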 The settings on record: primary human HUVEC with PBMC. The method, boiled down: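 Overt cytotoxicity was gauged by sulforhodamine B total-protein staining in a primary human vascular endothelial and mononuclear cell co-culture 24 h post-dosing. Activity was fitted in both directions relative to DMSO.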

Read-out in assay [17]: Interleukin-1 alpha (IL1a), IL1A (gene 3552)
Nature of the assay: BSK_LPS_IL1a: BioMAP Diversity Plus: LPS Assay for Interleukin-1 alpha (IL1a) Biomarker Activity (AID 2283080). To be noted: primary human HUVEC with PBMC; actives raise or lower the signal. The method, boiled down:
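Measured: IL-1 alpha via ELISA at 24 h in LPS-activated human umbilical vein endothelium–PBMC co-culture. Baseline: DMSO, bidirectional fitting.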

Read-out in assay [18]: Interleukin-8 (IL8), CXCL8 (gene 3576)
Nature of the assay: BSK_LPS_IL8: BioMAP Diversity Plus: LPS Assay for Interleukin-8 (IL8) Biomarker Activity (AID 2283078). To be noted: primary human HUVEC with PBMC; actives raise or lower the signal. In a few lines:
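Endothelial cells and PBMC from human donors are co-cultured, treated with chemicals and LPS, then assayed for IL-8 by ELISA after 24 h. Parallel SRB staining (0.1% SRB after 10% TCA fixation, 560 nm) flags cytotoxicity.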

Structures are written as SMILES. The source made the active and inactive calls. How the source made its calls: active means hit-call score of the fitted dose curve at least 0.9, where 1 is the maximum; inactive means score below 0.9.

Sequence of E-selectin (Homo sapiens) (P16581 whole entry, looked up): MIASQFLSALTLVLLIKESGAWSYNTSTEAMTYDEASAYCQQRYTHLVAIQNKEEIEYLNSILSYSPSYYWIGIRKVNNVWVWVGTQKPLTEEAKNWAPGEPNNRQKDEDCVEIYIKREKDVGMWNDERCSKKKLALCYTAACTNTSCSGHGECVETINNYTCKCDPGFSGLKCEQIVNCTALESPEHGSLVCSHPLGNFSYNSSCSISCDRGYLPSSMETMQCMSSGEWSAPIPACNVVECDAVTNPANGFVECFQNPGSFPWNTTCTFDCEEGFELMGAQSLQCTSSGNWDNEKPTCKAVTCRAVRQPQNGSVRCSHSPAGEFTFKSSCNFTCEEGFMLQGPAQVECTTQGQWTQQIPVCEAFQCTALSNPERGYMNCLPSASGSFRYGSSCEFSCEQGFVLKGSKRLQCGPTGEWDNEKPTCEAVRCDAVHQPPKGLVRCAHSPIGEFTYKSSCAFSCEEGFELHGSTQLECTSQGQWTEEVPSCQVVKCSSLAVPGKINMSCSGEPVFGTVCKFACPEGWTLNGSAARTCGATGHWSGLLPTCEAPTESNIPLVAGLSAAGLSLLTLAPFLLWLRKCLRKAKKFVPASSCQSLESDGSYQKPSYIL

Regarding `CC(C)C(=O)Nc1ccc([N+](=O)[O-])c(C(F)(F)F)c1`, the outcome in assay [1], in [2], in assay [3], in assay [4], in assay [5] and in assay [6] was inactive. Further, the result in assay [7], in [8], in assay [9], in assay [10], in [11] and in assay [12] was inactive. The outcome is “inactive” in [13]; “inactive” in assay [14]; “inactive” with CD40, CD40 (gene 958); “inactive” in [15]; “inactive” in [16]; “inactive” in [17].
As to `COCc1nnc(-c2ccc[n+]([O-])c2)n1-c1c(Cl)c(Cl)cc2[nH]c(=O)c(=O)[nH]c12`, the result in [1], in assay [2], in assay [3], in assay [4], in assay [5] and in assay [6] was inactive. Further, the result in [7], in assay [8], in assay [9], in assay [10], in assay [11] and in assay [12] was inactive. In addition, the outcome was “inactive” in assay [13]; “inactive” in [14]; “inactive” in the assay with CD40, CD40 (gene 958); “inactive” in [15]; “inactive” in assay [16]; “inactive” in [17].
Regarding `CCCCCCCCCCCCCCO`, the half-maximal activity concentration (AC50) (in general, the concentration at which the activity in the assay is half-maximal) in [1] is 30.2 µM (active); in assay [3], 10.8 µM (active); in assay [5], 20 µM (active); in assay [6] it was 27 µM (active); with CD40, CD40 (gene 958) it was 36.6 µM (active); in assay [18] it was 34 µM (active). For the same compound, the AC50 in assay [16] is 30.7 µM (active); in assay [17] it was 30.2 µM (active). Besides, the outcome in assay [2], in assay [4], in [7], in [8], in [9] and in [10] was inactive. The outcome in [11], in assay [12], in [13] and in [14] was inactive.
Take `CC[C@H](C)C(=O)O[C@H]1C[C@H](O)C=C2C=C[C@H](C)[C@H](CC[C@@H](O)C[C@@H](O)CC(=O)O)[C@H]21`: the outcome in assay [1], in assay [2], in assay [3], in assay [4], in assay [5] and in assay [6] was inactive. Also, the outcome in assay [7], in [8], in assay [9], in assay [10], in assay [11] and in [12] was inactive. For the same compound, the outcome in [13] is “inactive”; in assay [14], “inactive”; with CD40, CD40 (gene 958), “inactive”; in [15], “inactive”; in assay [16], “inactive”; in [17], “inactive”.
Turning to `CCN(CC)C(=S)SSC(=S)N(CC)CC`, the AC50 in [1] was 4.75 µM (active); in assay [2] it was 2.03 µM (active); in [4], 3.27 µM (active); in [5], 1.56 µM (active); in [6], 3.95 µM (active); in [7], 13.5 µM (active). The AC50 in assay [8] was 9.46 µM (active); in [9] it was 9.96 µM (active); in assay [10], 13.4 µM (active); in [11] it was 12.4 µM (active); in assay [12], 10.5 µM (active); in [13], 14.2 µM (active). Besides, the AC50 in [14] was 14.8 µM (active); in the assay with CD40, CD40 (gene 958) it was 30.4 µM (active); in [15], 34.8 µM (active); in [16] it was 31.1 µM (active).
On to `OCCOCCOCCO`, for which the outcome in assay [1], in assay [2], in assay [3], in assay [4], in assay [5] and in [6] was inactive. Besides, the outcome in assay [7], in [8], in [9], in [10], in assay [11] and in [12] was inactive. Moreover, the outcome in assay [13] was “inactive”; in assay [14], “inactive”; with CD40, CD40 (gene 958), “inactive”; in assay [15], “inactive”; in assay [16] it was “inactive”; in [17] it was “inactive”.
Turning to `NCC(F)(F)C(F)(F)C(F)(F)C(F)(F)F`, the result in assay [1], in assay [2], in [3], in [4], in [5] and in assay [6] was inactive. For the same compound, the outcome in assay [7], in [8], in assay [9], in assay [10], in assay [11] and in [12] was inactive. Moreover, the outcome in [13] is “inactive”; in [14], “inactive”; with CD40, CD40 (gene 958) it was “inactive”; in [15], “inactive”; in [16], “inactive”; in assay [17], “inactive”.
